The record followed here is PubChem BioAssay.

Values without a mark were called inactive. The source made the active and inactive calls. Rule as the data show it: active = fold change permeability below about 0.7 or above about 1.3; inactive = in between.

This assay in a line: modulators of brain endothelial barrier permeability, primary screen, cell-based, FITC-avidin fluorescence, HTS (AID 1963498). Also: test concentration not given here. To be noted: actives lie on both sides.

As to `CN1CC(=O)NC1=NC(=O)Nc1cccc(Cl)c1`, the fold change permeability was 0.7 (active).

As to `CC(=O)[C@@]1(O)CC[C@H]2[C@@H]3CCC4=CC(=O)CC[C@]4(C)[C@H]3CC[C@@]21C`, the fold change permeability was 1.

Regarding `CC1=C(/C=C/C(C)=C/C=C/C(C)=C\C(=O)O)C(C)(C)CCC1`, the fold change permeability was 1.4 (active).

Consider `Cc1cc(C(=O)N2Cc3cnn(C)c3Nc3ccccc32)ccc1CNC(=O)N1CCN(Cc2cc(O)cc(O)c2)CC1`, for which the fold change permeability is 1.2.

Turning to `Cc1cc(NC2CCCCC2)nc(-n2nc(C)cc2C)n1`, the fold change permeability was 1.3 (active).

As for `CN1CCN(CCCN2c3ccccc3Sc3ccc(Cl)cc32)CC1`, the fold change permeability was 1.

Regarding `C=C1C(=O)O[C@@H]2[C@H]3O[C@]3(C)CC/C=C(\C)CC[C@@H]12`, the fold change permeability was 1.3 (active).

In the case of `COC(=O)Nc1nc2ccc(C(=O)c3cccs3)cc2[nH]1`, the fold change permeability was 1.4 (active).

Turning to `Cc1nc2ccc(NC(=O)Nc3ccnc4cccnc34)cc2o1`, the fold change permeability was 1.4 (active).

For `COc1ccccc1N1CCN(CCCNc2c(C)c(=O)n(C)c(=O)n2C)CC1`, the fold change permeability is 1.5 (active).

As to `C[N+](C)(C)CCO`, the fold change permeability was 1.

Regarding `CCCCCN(CCCCC)C(=O)C(CCC(=O)O)NC(=O)c1ccc(Cl)c(Cl)c1` (configuration not stated), the fold change permeability is 1.4 (active).

`CCc1cccc2c3c([nH]c12)C(CC)(CC(=O)O)OCC3` (configuration not stated): the fold change permeability was 1.3 (active).

In the case of `CCCNC(C)C(=O)Nc1ccccc1C` (configuration not stated), the fold change permeability is 1.

Regarding `N[C@H](C(=O)O)[C@H](O)c1ccc(O)c(O)c1`, the fold change permeability is 0.9.

`CC(C)(C)NCC(O)c1cc(O)cc(O)c1` (configuration not stated): the fold change permeability was 0.8.

Take `CC(C)(N)C(=O)N[C@H](COCc1ccccc1)C(=O)N1CCC2(CC1)CN(S(C)(=O)=O)c1ccccc12`: the fold change permeability is 1.8 (active).
